Measured values reported in PubChem BioAssay AID1159580 (chemical genetic matrix, 2015).
The whole screen tested about 5,500 compounds, of which about 2,000 (36%) were called active. Another 18% or so got no clear call; they are omitted. Cut-off read from the data, not from the text of the source: active = normalized growth mostly below about 0.91 (no sharp cut-off); inconclusive = no clear call, values can overlap the other calls; inactive = mostly above about 0.92. Some of the results follow.

Assay: chemical genetic growth profiling, strain panel (AID 1159580);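 note: tested at 20 µM; growth read once vehicle control cultures reached saturation at 30 °C; 1 = growth at the plate median or of vehicle wells; lower values mean less growth of the strain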
Conditions: S. cerevisiae deletion strains, growth OD

Measured: normalized growth

CC1=C(C)C(=O)C(CCCCC#CCCCC#CCO)=C(C)C1=O
inactive: locus YAL013W, strain DEP1, hits give low values 0.995 | locus YAL040C, strain CLN3, hits give low values 0.993 | locus YCL061C, strain MRC1 (second series), hits give low values 1 | locus YDR363W, strain ESC2, hits give low values 0.988 | locus YER002W, strain NOP16, hits give low values 0.996 | locus YMR263W, strain SAP30, hits give low values 1 | locus YNL128W, strain TEP1, hits give low values 0.998 | locus YNL175C, strain NOP13, hits give low values 1 | locus YNL197C, strain WHI3, hits give low values 0.997 | locus YNL224C, strain SQS1, hits give low values 0.984 | locus YOR083W, strain WHI5 (second series), hits give low values 0.975
